The results in this text go back to paper PMC7862700, “An all-to-all approach to the identification of sequence-specific readers for epigenetic DNA modifications on cytosine”.

Holding throughout (test): DAPPL (digital affinity profiling via proximity ligation, sequencing); 10 mM Tris-HCl pH 7.5, 50 mM NaCl, 1 mM DTT, 4% glycerol, room temperature, 30 min; GST-TFs on glutathione beads, 16-mer random dsDNA library, 0.1% formaldehyde crosslink after washing; high values mean tight binding
Experiment [1] concerns the target T1, FLI1 (Homo sapiens, UniProt Q01543 1-452).
T1 sequence: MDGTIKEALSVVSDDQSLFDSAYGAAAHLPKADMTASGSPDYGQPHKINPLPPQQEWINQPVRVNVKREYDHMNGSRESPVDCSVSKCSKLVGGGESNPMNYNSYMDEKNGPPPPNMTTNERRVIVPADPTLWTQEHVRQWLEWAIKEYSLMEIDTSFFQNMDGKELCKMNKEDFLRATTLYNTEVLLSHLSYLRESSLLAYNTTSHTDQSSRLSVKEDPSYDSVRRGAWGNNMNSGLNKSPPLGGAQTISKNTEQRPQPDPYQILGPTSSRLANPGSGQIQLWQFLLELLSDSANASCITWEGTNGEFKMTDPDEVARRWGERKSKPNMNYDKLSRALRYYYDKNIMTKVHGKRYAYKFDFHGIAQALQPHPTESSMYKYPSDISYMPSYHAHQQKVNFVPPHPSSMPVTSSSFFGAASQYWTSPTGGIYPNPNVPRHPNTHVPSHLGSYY
Particulars: protein: recombinant; tags: N-terminal GST; dsDNA, one strand shown. The essentials: (§1)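 Pools were built from human transcription factors expressed in yeast as GST fusions, captured on glutathione beads and DNA-barcoded, along with a tag-only sample. Incubation with 200 nmole of a 16-mer random double-stranded DNA library lasted 30 min at room temperature in Tris/NaCl/DTT/glycerol buffer, and was followed by washing, 0.1% formaldehyde crosslinking, proximity ligation, PCR amplification and Illumina NextSeq500 sequencing. Binding signal is the quotient of each hexamer's read frequency for a factor and its frequency for the tag-only sample.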

Experiment [2] addresses T2, ELK1 (Homo sapiens, UniProt P19419 1-428).
T2 sequence: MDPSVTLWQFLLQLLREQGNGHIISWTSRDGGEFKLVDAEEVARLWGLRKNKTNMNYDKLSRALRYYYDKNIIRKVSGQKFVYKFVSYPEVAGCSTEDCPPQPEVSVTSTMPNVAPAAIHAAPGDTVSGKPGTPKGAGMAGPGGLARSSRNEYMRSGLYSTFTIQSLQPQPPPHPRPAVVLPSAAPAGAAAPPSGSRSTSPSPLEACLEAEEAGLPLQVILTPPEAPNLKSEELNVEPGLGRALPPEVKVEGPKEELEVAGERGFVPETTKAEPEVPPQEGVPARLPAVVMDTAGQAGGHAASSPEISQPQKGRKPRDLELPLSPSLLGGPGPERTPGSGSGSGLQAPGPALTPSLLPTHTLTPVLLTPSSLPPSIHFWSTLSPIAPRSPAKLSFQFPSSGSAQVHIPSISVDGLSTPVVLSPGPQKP
Particulars: protein: recombinant; tags: N-terminal GST; dsDNA, one strand shown. In a few lines: as §1

Experiment [3] deals with T3, GABPA (Homo sapiens, UniProt Q06546 1-454).
T3 sequence: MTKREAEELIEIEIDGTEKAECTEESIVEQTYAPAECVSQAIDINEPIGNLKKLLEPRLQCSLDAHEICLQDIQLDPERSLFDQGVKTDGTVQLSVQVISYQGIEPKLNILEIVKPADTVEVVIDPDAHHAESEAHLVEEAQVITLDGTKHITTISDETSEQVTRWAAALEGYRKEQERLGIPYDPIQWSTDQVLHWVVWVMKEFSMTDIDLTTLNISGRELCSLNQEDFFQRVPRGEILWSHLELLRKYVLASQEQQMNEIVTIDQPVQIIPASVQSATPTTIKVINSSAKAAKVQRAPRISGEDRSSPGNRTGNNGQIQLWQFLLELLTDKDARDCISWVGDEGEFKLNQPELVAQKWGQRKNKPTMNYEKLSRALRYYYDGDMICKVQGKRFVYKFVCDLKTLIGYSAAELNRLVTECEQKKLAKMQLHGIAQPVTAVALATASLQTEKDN
Conditions: protein: recombinant; tags: N-terminal GST; dsDNA, one strand shown. The essentials: as §1

Experiment [4] deals with T4, ERG (Homo sapiens, UniProt P11308 1-479).
T4 sequence: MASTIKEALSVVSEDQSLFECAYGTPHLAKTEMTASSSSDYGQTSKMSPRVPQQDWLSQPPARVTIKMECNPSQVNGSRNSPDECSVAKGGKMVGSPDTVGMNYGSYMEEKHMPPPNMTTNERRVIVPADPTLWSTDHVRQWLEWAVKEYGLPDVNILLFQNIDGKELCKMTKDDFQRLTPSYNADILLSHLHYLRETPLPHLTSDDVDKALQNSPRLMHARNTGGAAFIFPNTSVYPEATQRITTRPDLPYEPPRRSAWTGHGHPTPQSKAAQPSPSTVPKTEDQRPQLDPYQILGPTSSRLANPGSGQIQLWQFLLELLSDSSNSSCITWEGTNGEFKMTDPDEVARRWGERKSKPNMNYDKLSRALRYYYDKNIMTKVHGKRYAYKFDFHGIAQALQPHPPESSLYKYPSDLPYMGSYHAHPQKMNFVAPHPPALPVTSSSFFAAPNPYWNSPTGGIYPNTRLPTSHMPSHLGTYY
Conditions: protein: recombinant; tags: N-terminal GST; dsDNA, one strand shown. The essentials:
as §1

The target of experiment [5] is ELF1 (Homo sapiens, UniProt P32519 1-619). Particulars: protein: recombinant; tags: N-terminal GST; dsDNA, one strand shown. The essentials:
as §1

The target in experiment [6] is T5, EHF (Homo sapiens, UniProt Q9NZC4 1-300).
T5 sequence: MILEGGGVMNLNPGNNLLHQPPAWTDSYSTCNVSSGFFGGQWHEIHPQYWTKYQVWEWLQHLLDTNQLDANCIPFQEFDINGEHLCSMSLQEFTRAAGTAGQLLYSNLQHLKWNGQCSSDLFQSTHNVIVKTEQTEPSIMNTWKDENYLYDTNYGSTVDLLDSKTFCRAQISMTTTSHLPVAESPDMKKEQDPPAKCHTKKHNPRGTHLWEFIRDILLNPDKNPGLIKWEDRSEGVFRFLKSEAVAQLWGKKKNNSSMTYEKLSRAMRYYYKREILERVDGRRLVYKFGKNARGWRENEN
Particulars: protein: recombinant; tags: N-terminal GST; dsDNA, one strand shown. The essentials:
as §1

The target in experiment [7] is SPI1 (Homo sapiens, UniProt P17947 1-270). Particulars: protein: recombinant; tags: N-terminal GST; dsDNA, one strand shown. The essentials:
as §1

Experiment [8] concerns the target SPIB (Homo sapiens, UniProt Q01892 1-262). Conditions: protein: recombinant; tags: N-terminal GST; dsDNA, one strand shown. The essentials: as §1
In experiment [9] the target is T6, ELK3 (Homo sapiens, UniProt P41970 1-407).
T6 sequence: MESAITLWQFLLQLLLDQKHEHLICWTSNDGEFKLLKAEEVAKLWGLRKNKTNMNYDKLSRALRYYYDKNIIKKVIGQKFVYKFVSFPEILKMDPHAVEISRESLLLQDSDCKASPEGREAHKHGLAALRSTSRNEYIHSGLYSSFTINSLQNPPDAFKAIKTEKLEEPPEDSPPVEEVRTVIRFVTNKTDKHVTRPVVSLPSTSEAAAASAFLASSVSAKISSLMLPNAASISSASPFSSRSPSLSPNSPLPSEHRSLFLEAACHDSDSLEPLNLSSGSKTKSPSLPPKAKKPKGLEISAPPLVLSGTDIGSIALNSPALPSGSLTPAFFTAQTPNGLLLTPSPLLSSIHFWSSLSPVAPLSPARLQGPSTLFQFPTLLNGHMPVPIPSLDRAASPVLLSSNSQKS
Conditions: protein: recombinant; tags: N-terminal GST; dsDNA, one strand shown. In a few lines: as §1

Experiment [10] concerns the target T7, FEV (Homo sapiens, UniProt Q99581 1-238).
T7 sequence: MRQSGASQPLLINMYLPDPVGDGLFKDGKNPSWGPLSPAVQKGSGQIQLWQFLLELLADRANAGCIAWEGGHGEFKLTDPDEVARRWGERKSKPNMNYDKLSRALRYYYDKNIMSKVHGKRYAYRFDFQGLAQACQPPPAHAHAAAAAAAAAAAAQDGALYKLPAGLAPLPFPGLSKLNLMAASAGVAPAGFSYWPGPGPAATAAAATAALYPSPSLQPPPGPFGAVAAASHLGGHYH
Particulars: protein: recombinant; tags: N-terminal GST; dsDNA, one strand shown. The essentials:
as §1

The target in experiment [11] is ETV5 (Homo sapiens, UniProt P41161 1-510). Particulars: protein: recombinant; tags: N-terminal GST; dsDNA, one strand shown. In a few lines: as §1
Experiment [12] addresses HSF1 (Homo sapiens, UniProt Q00613 1-529). Particulars: protein: recombinant; tags: N-terminal GST; chain copies: 3; dsDNA, one strand shown. The essentials: as §1
For experiment [13], the target named is T8, SPIC (Homo sapiens, UniProt Q8N5J4 1-248).
T8 sequence: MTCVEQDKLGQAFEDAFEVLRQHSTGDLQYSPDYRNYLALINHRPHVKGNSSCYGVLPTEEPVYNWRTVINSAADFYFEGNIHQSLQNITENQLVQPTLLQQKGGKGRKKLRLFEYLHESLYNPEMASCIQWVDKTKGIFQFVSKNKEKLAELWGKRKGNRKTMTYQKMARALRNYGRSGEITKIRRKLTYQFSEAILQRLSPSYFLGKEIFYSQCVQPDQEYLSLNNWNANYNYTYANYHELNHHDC
Particulars: protein: recombinant; tags: N-terminal GST; dsDNA, one strand shown. In a few lines:
as §1

For experiment [14], the target named is ELF4 (Homo sapiens, UniProt Q99607 1-663). Particulars: protein: recombinant; tags: N-terminal GST; dsDNA, one strand shown. The essentials:
as §1

Experiment [15] deals with T9, ELK4 (Homo sapiens, UniProt P28324-2 1-405).
T9 sequence: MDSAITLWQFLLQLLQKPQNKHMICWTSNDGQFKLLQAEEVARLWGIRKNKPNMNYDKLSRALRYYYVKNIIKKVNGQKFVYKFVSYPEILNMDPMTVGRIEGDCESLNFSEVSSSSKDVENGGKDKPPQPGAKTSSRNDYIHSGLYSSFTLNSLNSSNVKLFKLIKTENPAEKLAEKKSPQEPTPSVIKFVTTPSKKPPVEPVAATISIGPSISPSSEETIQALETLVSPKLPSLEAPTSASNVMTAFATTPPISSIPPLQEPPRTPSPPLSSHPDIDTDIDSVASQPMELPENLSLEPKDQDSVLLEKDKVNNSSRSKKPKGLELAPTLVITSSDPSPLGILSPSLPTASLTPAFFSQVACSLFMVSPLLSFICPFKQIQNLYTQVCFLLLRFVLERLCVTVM
Conditions: protein: recombinant; tags: N-terminal GST; dsDNA, one strand shown. In a few lines: as §1

Experiment [16] concerns the target T10, ETV2 (Homo sapiens, UniProt O00321 1-342).
T10 sequence: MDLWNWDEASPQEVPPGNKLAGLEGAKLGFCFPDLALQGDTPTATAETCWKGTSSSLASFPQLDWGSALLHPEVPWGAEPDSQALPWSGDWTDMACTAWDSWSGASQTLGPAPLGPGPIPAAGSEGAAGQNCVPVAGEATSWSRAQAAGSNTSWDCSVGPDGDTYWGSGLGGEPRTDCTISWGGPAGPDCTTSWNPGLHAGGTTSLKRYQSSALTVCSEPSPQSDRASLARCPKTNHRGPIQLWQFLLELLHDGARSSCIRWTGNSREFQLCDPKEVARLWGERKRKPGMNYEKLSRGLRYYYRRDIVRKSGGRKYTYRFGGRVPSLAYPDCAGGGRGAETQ
Particulars: protein: recombinant; tags: N-terminal GST; dsDNA, one strand shown. The essentials: as §1

Experiment [17] concerns the target T11, ELF3 (Homo sapiens, UniProt P78545 1-371).
T11 sequence: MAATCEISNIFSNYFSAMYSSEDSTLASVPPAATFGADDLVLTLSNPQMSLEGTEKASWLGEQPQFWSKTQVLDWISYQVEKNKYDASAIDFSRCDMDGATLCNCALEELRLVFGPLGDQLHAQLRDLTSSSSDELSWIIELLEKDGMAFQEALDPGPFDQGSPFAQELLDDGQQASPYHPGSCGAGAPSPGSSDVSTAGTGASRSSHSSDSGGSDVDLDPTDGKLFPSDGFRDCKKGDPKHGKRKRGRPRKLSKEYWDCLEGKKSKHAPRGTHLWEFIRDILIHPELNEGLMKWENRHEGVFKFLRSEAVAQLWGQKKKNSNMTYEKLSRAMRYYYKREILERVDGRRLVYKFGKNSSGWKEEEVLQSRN
Particulars: protein: recombinant; tags: N-terminal GST; dsDNA, one strand shown. In a few lines:
as §1

Experiment [18] addresses CRX (Homo sapiens, UniProt O43186 1-299). Conditions: protein: recombinant; tags: N-terminal GST; dsDNA, one strand shown. In a few lines:
as §1

The target of experiment [19] is ETV1 (Homo sapiens, UniProt P50549 1-477). Conditions: protein: recombinant; tags: N-terminal GST; dsDNA, one strand shown. In a few lines: as §1
Sequence of ETV1 (P50549 whole entry): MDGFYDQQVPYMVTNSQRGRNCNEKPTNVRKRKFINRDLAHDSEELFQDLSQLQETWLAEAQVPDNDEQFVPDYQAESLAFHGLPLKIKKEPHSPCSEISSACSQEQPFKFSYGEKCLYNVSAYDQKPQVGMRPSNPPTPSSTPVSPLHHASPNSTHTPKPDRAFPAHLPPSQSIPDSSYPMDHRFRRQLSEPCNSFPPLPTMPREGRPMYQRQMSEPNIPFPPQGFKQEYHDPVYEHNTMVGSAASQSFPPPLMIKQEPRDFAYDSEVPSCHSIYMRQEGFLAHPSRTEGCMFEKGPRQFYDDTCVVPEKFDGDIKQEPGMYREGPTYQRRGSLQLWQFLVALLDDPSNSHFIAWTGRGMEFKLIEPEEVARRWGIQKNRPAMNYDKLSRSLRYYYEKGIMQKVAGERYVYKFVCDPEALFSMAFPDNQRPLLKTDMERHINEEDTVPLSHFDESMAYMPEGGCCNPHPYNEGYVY

Sequence of ETV5 (P41161 whole entry): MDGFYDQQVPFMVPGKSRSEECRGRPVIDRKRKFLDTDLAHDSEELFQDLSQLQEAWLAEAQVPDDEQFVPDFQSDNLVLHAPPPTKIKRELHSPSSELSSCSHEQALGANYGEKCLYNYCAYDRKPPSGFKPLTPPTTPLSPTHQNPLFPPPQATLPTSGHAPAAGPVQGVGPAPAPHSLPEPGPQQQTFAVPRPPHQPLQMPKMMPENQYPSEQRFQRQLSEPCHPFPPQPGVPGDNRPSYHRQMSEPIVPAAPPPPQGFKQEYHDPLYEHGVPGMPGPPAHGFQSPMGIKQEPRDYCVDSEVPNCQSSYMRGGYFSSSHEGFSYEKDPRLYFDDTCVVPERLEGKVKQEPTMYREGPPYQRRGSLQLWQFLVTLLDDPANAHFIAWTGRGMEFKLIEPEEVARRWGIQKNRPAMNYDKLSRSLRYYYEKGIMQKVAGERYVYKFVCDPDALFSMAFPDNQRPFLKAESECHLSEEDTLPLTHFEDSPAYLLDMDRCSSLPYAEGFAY
Sequence of ELF1 (P32519 whole entry): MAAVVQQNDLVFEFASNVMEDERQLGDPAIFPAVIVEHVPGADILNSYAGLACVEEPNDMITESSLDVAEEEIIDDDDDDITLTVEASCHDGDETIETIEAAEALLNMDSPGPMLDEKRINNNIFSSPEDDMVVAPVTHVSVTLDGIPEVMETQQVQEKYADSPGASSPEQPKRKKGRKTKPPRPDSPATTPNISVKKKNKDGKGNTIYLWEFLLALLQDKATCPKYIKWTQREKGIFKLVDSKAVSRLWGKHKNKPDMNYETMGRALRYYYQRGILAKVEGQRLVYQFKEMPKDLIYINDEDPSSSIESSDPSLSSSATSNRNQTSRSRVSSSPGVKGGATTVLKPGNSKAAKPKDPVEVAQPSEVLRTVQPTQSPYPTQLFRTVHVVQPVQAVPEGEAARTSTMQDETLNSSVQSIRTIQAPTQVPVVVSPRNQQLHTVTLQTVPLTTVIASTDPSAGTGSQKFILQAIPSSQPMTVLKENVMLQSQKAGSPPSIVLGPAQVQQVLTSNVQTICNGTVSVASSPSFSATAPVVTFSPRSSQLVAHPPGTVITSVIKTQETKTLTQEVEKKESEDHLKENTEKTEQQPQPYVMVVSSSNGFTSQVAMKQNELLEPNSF
Sequence of ELF4 (Q99607 whole entry): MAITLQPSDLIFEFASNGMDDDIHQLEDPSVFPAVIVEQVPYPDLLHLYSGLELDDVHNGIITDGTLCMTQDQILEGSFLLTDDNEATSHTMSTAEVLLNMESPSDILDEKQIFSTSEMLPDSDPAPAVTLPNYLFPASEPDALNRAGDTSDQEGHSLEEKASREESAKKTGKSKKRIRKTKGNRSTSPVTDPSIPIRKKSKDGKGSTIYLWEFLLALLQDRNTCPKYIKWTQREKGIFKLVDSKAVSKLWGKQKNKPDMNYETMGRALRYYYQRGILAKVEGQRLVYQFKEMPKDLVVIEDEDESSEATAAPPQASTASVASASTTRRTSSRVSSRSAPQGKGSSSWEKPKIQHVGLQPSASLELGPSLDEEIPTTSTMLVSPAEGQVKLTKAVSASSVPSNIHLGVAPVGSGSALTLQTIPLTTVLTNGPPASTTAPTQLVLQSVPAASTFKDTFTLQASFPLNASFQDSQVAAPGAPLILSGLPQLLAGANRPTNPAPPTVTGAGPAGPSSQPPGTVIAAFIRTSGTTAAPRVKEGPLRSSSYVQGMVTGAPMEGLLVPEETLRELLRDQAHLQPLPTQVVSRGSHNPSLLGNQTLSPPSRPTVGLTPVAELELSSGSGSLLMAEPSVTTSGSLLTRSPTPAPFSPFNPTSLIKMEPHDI
Sequence of CRX (O43186 whole entry): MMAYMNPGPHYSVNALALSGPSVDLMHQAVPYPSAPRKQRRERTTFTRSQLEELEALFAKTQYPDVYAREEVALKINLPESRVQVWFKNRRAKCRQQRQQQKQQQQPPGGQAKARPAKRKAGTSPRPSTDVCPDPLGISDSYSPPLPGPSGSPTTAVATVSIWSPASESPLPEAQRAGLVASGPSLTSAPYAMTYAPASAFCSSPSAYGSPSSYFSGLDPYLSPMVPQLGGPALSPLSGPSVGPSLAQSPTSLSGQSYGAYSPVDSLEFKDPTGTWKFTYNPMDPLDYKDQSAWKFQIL
Sequence of SPIB (Q01892 whole entry): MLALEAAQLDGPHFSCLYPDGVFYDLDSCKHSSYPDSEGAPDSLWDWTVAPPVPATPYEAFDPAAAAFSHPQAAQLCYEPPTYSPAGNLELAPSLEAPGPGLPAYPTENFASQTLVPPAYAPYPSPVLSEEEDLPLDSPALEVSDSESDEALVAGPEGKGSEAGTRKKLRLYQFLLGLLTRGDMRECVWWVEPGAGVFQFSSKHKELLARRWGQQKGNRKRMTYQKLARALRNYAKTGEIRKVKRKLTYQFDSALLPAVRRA
Sequence of HSF1 (Q00613 whole entry): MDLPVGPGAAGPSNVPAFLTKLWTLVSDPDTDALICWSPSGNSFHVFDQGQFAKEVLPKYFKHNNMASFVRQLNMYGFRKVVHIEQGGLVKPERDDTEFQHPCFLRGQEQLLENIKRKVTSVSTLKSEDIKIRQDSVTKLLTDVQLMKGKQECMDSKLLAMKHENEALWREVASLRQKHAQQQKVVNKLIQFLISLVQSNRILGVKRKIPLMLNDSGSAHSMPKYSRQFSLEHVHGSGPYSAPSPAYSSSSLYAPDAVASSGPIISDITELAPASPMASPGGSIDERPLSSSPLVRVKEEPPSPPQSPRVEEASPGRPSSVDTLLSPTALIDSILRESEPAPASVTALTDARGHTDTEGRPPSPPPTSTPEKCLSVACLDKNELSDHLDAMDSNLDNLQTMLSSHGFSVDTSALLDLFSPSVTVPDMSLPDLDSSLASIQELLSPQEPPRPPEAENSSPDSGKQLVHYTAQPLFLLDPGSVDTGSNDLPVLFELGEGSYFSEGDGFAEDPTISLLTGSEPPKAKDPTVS

Regarding ATATAT, the binding signal was 1.47 fold enrichment (6-mer frequency, TF over GST control) in experiment [1]; 1.38 fold enrichment (6-mer frequency, TF over GST control) in experiment [2]; 1.44 fold enrichment (6-mer frequency, TF over GST control) in [3]; 1.38 fold enrichment (6-mer frequency, TF over GST control) in experiment [4]; 1.47 fold enrichment (6-mer frequency, TF over GST control) in [5]; 1.4 fold enrichment (6-mer frequency, TF over GST control) in experiment [6]. Further, the binding signal is 1.37 fold enrichment (6-mer frequency, TF over GST control) in [7]; 1.42 fold enrichment (6-mer frequency, TF over GST control) in experiment [8]; 1.4 fold enrichment (6-mer frequency, TF over GST control) in experiment [9]; 1.41 fold enrichment (6-mer frequency, TF over GST control) in [10]; 1.42 fold enrichment (6-mer frequency, TF over GST control) in [11]; 1.31 fold enrichment (6-mer frequency, TF over GST control) in [12]. Besides, the binding signal is 1.51 fold enrichment (6-mer frequency, TF over GST control) in experiment [13]; 1.38 fold enrichment (6-mer frequency, TF over GST control) in [14]; 1.55 fold enrichment (6-mer frequency, TF over GST control) in experiment [15]; 1.31 fold enrichment (6-mer frequency, TF over GST control) in experiment [16]; 1.64 fold enrichment (6-mer frequency, TF over GST control) in experiment [17]; 1.46 fold enrichment (6-mer frequency, TF over GST control) in experiment [18]. In addition, the binding signal in [19] was 1.33 fold enrichment (6-mer frequency, TF over GST control).
